# Compounds without any hit were thinned out: in the full panel of roughly 79,000, 15% have a hit. A number with no mark means an inactive call. Active and inactive are the calls of the source. Cut-off read from the data, not from the text of the source: active = growth inhibition above about 70%; inactive = the rest.
# Legend:
# [1] = NCI Yeast Anticancer Drug Screen. Data for the rad52 strain (AID 147);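 note: 0% = growth of vehicle-treated control cultures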; conditions: S. cerevisiae rad52 mutant growth inhibition, stronger effect = higher value
# Method in brief: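 Screen used a yeast mutant impaired in DNA repair. After compound exposure, growth was measured. Values reflect inhibition compared with vehicle-treated cells.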
# [2] = NCI Yeast Anticancer Drug Screen. Data for the wt1 strain (AID 149);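 note: 0% = growth of vehicle-treated wt1 cultures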; conditions: S. cerevisiae wt1 strain (SPY 50644) growth inhibition, stronger effect = higher value
# Method in brief: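 Vehicle-normalised growth inhibition; strain wt1; compound exposure.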
# [3] = NCI Yeast Anticancer Drug Screen. Data for the rad50EPP+ strain (AID 151);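 note: 0% = growth of vehicle-treated control cultures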; conditions: S. cerevisiae rad50 mutant strain, stronger effect = higher value
# Method in brief: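 Exposing the rad50EPP+ strain to each compound, growth was compared with vehicle-only cultures to give inhibition.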
# [4] = NCI Yeast Anticancer Drug Screen. Data for the mgt1 strain (AID 153); conditions: S. cerevisiae mgt1 mutant growth inhibition, stronger effect = higher value
# Method in brief: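 Genetically defined yeast (mgt1) treated with compound; inhibition of growth expressed against vehicle-treated controls.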
# [5] = NCI Yeast Anticancer Drug Screen. Data for the rad50 strain (AID 155);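 note: 0% = growth of vehicle-only cultures of the same strain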; conditions: S. cerevisiae rad50 strain growth inhibition, stronger effect = higher value
# Method in brief: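 A DNA repair-deficient yeast mutant serves as the test organism; compound-induced growth inhibition is calculated against vehicle-treated cells.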
# [6] = NCI Yeast Anticancer Drug Screen. Data for the mec2-1 strain (AID 157); conditions: S. cerevisiae mec2-1 strain, stronger effect = higher value
# Method in brief: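 Readout is yeast growth inhibition, normalised to vehicle-treated controls, in the mec2-1 strain exposed to compound.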
# [7] = NCI Yeast Anticancer Drug Screen. Data for the rad14 strain (AID 159);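 note: 0% = growth of vehicle-treated control cultures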; conditions: S. cerevisiae rad14 strain growth inhibition, stronger effect = higher value
# Method in brief: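 Vehicle-treated cultures served as the baseline for growth inhibition of a DNA repair-mutant yeast strain exposed to each compound.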
# [8] = NCI Yeast Anticancer Drug Screen. Data for the sgs1 mgt1 strain (AID 161);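 note: 0% = growth of cultures given vehicle only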; conditions: S. cerevisiae sgs1 mgt1 strain, stronger effect = higher value
# Method in brief: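 Yeast cells carrying a defined DNA-repair defect were exposed to test compounds. Growth inhibition was measured relative to vehicle-treated controls.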
# [9] = NCI Yeast Anticancer Drug Screen. Data for the CLN2oe strain (AID 163);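 note: 0% = growth of vehicle-only control cultures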; conditions: S. cerevisiae CLN2oe strain, stronger effect = higher value
# Method in brief: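 Values reflect how much compound exposure reduced yeast growth, referenced to vehicle-exposed cells. Assay organism is a strain with a defined genetic change affecting cell-cycle control.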
# [10] = NCI Yeast Anticancer Drug Screen. Data for the cln2 rad14 strain (AID 165);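 note: 0% = growth equal to vehicle treated cultures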; conditions: S. cerevisiae cln2 rad14 strain, stronger effect = higher value
# Method in brief: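 Relative to vehicle controls, growth inhibition of compound-treated cln2 rad14 yeast was recorded.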
# [11] = NCI Yeast Anticancer Drug Screen. Data for the bub3 strain (AID 167); conditions: S. cerevisiae bub3 mutant strain, stronger effect = higher value
# Method in brief: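 Inhibition values come from growth of compound-treated mutant yeast normalised to vehicle-treated controls.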
# [12] = NCI Yeast Anticancer Drug Screen. Data for the wt2 strain (AID 169);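 note: 0% = growth of vehicle-treated yeast cultures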; conditions: S. cerevisiae wt2 strain growth inhibition, stronger effect = higher value
# Method in brief: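 Values express reduction in yeast growth under compound treatment, referenced to vehicle-treated cells.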
# [13] = NCI Yeast Anticancer Drug Screen. Data for the mlh1 strain (AID 171);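 note: 0% = growth of vehicle-treated control cultures of the same strain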; conditions: S. cerevisiae mlh1 strain growth inhibition, stronger effect = higher value
# Method in brief: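 Steps: expose the defined-mutant yeast strain to compound; expose a parallel culture to vehicle; measure growth; express compound effect as inhibition relative to the vehicle culture.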
# [14] = NCI Yeast Anticancer Drug Screen. Data for the sgs1 strain (AID 173);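 note: 0% = growth of vehicle-only control cultures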; conditions: S. cerevisiae sgs1 mutant, stronger effect = higher value
# Method in brief: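 Treat defined-mutant yeast with compound; measure growth; calculate inhibition relative to vehicle-treated cells.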
# [15] = NCI Yeast Anticancer Drug Screen. Data for the mlh1 rad18 strain (AID 175); conditions: S. cerevisiae mlh1 rad18 strain growth inhibition, stronger effect = higher value
# Method in brief: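 Test agents were incubated with a yeast strain of defined genotype (DNA damage repair defect). Inhibition of growth was derived by comparison with vehicle-exposed cultures.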
# [16] = NCI Yeast Anticancer Drug Screen. Data for the rad18 strain (AID 177); conditions: S. cerevisiae rad18 mutant growth inhibition, stronger effect = higher value
# Method in brief: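 A genetically defined yeast mutant impaired in DNA damage repair was treated with test compounds, then its growth was measured against cultures receiving vehicle alone.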
# [17] = at 5.0 µM (retest, dose inferred, filed as 0.5)
# [18] = at 50.0 µM (retest, dose inferred, filed as 5.0)
smiles,measurement,setting,value
C=C(C(=O)OC)N1C(=O)CC(C)C1=O (stereo not drawn),growth inhibition,[1]; at 1.2 µM,0%
same,growth inhibition,[1]; at 3.7 µM,10%
same,growth inhibition,[1]; at 11.0 µM,14%
same,growth inhibition,[1]; at 33.0 µM,24%
same,growth inhibition,[1]; at 100.0 µM,56%
same,growth inhibition,[2]; at 1.2 µM,7%
same,growth inhibition,[2]; at 3.7 µM,15%
same,growth inhibition,[2]; at 11.0 µM,12%
same,growth inhibition,[2]; at 33.0 µM,19%
same,growth inhibition,[2]; at 100.0 µM,67%
same,growth inhibition,[3]; at 1.2 µM,-1%
same,growth inhibition,[3]; at 3.7 µM,4%
same,growth inhibition,[3]; at 11.0 µM,6%
same,growth inhibition,[3]; at 33.0 µM,8%
same,growth inhibition,[3]; at 100.0 µM,-10%
same,growth inhibition,[4]; at 1.2 µM,16%
same,growth inhibition,[4]; at 3.7 µM,6%
same,growth inhibition,[4]; at 11.0 µM,9%
same,growth inhibition,[4]; at 33.0 µM,27%
same,growth inhibition,[4]; at 100.0 µM,71% (active)
same,growth inhibition,[5]; at 1.2 µM,8%
same,growth inhibition,[5]; at 3.7 µM,8%
same,growth inhibition,[5]; [17],14%
same,growth inhibition,[5]; at 11.0 µM,13%
same,growth inhibition,[5]; at 33.0 µM,14%
same,growth inhibition,[5]; [18],66%
same,growth inhibition,[5]; at 50.0 µM,75.5% (active)
same,growth inhibition,[5]; at 100.0 µM,67%
same,growth inhibition,[6]; at 1.2 µM,0%
same,growth inhibition,[6]; at 3.7 µM,12%
same,growth inhibition,[6]; [17],27%
same,growth inhibition,[6]; at 11.0 µM,23%
same,growth inhibition,[6]; at 33.0 µM,48%
same,growth inhibition,[6]; [18],85% (active)
same,growth inhibition,[6]; at 50.0 µM,80.2% (active)
same,growth inhibition,[6]; at 100.0 µM,81% (active)
same,growth inhibition,[7]; at 1.2 µM,-11%
same,growth inhibition,[7]; at 3.7 µM,-2%
same,growth inhibition,[7]; at 11.0 µM,8%
same,growth inhibition,[7]; at 33.0 µM,11%
same,growth inhibition,[7]; at 100.0 µM,68%
same,growth inhibition,[8]; [17],32%
same,growth inhibition,[8]; [18],81% (active)
same,growth inhibition,[8]; at 50.0 µM,77.3% (active)
same,growth inhibition,[9]; at 1.2 µM,-3%
same,growth inhibition,[9]; at 3.7 µM,11%
same,growth inhibition,[9]; at 11.0 µM,10%
same,growth inhibition,[9]; at 33.0 µM,14%
same,growth inhibition,[9]; at 100.0 µM,38%
same,growth inhibition,[10]; [17],6%
same,growth inhibition,[10]; [18],30%
same,growth inhibition,[10]; at 50.0 µM,47.4%
same,growth inhibition,[11]; at 1.2 µM,10%
same,growth inhibition,[11]; at 3.7 µM,1%
same,growth inhibition,[11]; [17],21%
same,growth inhibition,[11]; at 11.0 µM,9%
same,growth inhibition,[11]; at 33.0 µM,25%
same,growth inhibition,[11]; [18],88% (active)
same,growth inhibition,[11]; at 50.0 µM,85.5% (active)
same,growth inhibition,[11]; at 100.0 µM,80% (active)
same,growth inhibition,[12]; at 1.2 µM,-41%
same,growth inhibition,[12]; at 3.7 µM,-26%
same,growth inhibition,[12]; at 11.0 µM,-17%
same,growth inhibition,[12]; at 33.0 µM,50%
same,growth inhibition,[12]; at 100.0 µM,87% (active)
same,growth inhibition,[13]; at 1.2 µM,2%
same,growth inhibition,[13]; at 3.7 µM,4%
same,growth inhibition,[13]; at 11.0 µM,6%
same,growth inhibition,[13]; at 33.0 µM,42%
same,growth inhibition,[13]; at 100.0 µM,80% (active)
same,growth inhibition,[14]; at 1.2 µM,0%
same,growth inhibition,[14]; at 3.7 µM,12%
same,growth inhibition,[14]; at 11.0 µM,21%
same,growth inhibition,[14]; at 33.0 µM,40%
same,growth inhibition,[14]; at 100.0 µM,67%
same,growth inhibition,[15]; [17],57%
same,growth inhibition,[15]; [18],96% (active)
same,growth inhibition,[15]; at 50.0 µM,67.5%
same,growth inhibition,[16]; at 1.2 µM,-5%
same,growth inhibition,[16]; at 3.7 µM,7%
same,growth inhibition,[16]; at 11.0 µM,17%
same,growth inhibition,[16]; at 33.0 µM,32%
same,growth inhibition,[16]; at 100.0 µM,75% (active)

# Reference: PubChem BioAssay (NCI)
